# MCF10A rerep – DNA re-replication induction in MCF 10a cells; 350,000 tested, 2.9% active; Potency, µM (series often up to 46.1 µM), without a hit: at the highest dose activity, positive = re-replication, actives largely listed as activators; AID 624296; MCF 10A DNA re-replication, Hoechst nuclear intensity, 48 h; further: potency means the concentration at half of the fitted maximal effect; % of control where 0% means no effect; nearly all actives have a fitted effect of over 50% in size
# IL-1B inflam inh – blocks inflammasome-driven IL-1 beta release. 360,000 tested, 4.7% active. AID 743279. THP-1 LPS/ATP IL-1B secretion, AlphaLISA, 16 h; stronger effect = lower value. activity change, % at 57.5 µM; in the data active means activity change below about -50%; inconclusive means mostly about -30% to -49%; further: on the % scale 0 is the no-effect control and ±100 the full control effect
#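 Secreted IL-1B measured by AlphaLISA bead assay after 16 h compound exposure of THP-1 cells; compounds (final up to 57.5 uM) added 1 h before LPS (250 ng/mL) and ATP (1.25 mM) stimulation; lower signal means less secretion.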
# PINK1 modulator – modulators of PINK1 expression | 410,000 tested, 0.2% active | Potency, µM (doses to about 76.6 µM), for the others: at the top dose activation (PINK1 increase), most hits filed as activators | PINK1 immunofluorescence, high-content cytometry, 24 h; active means well fitted activation curve with a large enough effect; inconclusive means small, poorly fitted or top-dose-only effect; cell line not stated here; further: potency means the concentration at half of the fitted maximal effect; % of control where 0% means no effect; nearly all actives have a fitted effect of over 65% in size
#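 Cells are seeded, rested 12 hours, then given compound at five concentrations or DMSO for 24 hours. After fixation, blocking and antibody staining, PINK1 amount and mitochondrial localization are scored; CCCP serves as control.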
# ATXN2 expr inh – reduces ATXN2 reporter expression in HEK-293 cells; HEK-293 ATXN2-luciferase reporter, luminescence, 24 h; Potency, µM (series often up to 57 µM), without a hit: top-dose activity change, negative = inhibition, usual class: inhibitors; 360,000 tested, 0.72% active; AID 1745845; further: potency means the concentration at half of the fitted maximal effect; on the % scale 0 is the no-effect control and ±100 the full control effect; nearly all actives have a fitted effect of over 55% in size
#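 ATXN2-luciferase reporter cells (luciferase flanked by upstream and downstream ATXN2 gene portions) were treated 24 h at 37 °C with compounds at up to 57 uM. SteadyGlo luminescence gave expression; GF-AFC fluorescence gave viability.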
# SW480 rerep – DNA re-replication induction in SW480 cells; SW480 DNA re-replication, Hoechst DNA content imaging, 48 h; Potency, µM (highest dose often 46.1 µM), without a hit: at the highest dose re-replication activation, most hits filed as activators; 340,000 tested, 1.8% active; AID 624297; further: potency means the concentration at half of the fitted maximal effect; % of control where 0% means no effect; nearly all actives have a fitted effect of over 55% in size
#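 Compounds, transferred as 23 nL by pin tool, were incubated with cells for 48 hr; DNA content per nucleus was then quantified by Hoechst staining and fluorescence plate imaging.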
# S2 tox – reduces viability in counter-screen for ATXN expression inhibitors | 400,000 tested, 0.49% active | S2 cells (HEK-293 line with an ATXN2-luciferase reporter) viability, CellTiter-Fluor protease fluorescence, 24 h | Potency, µM (titrated, usually from 56.7 µM), usual class: cytotoxic; further: potency means the concentration at half of the fitted maximal effect; nearly all actives have a fitted effect of over 40% in size
# * hit, by the source's call; i = inactive; ? = inconclusive; . = no result given; [ ] = another dose, or the depositor's remark. Compounds with a hit are over-represented: about 7.1% of the library has one in this group of screens. Unless noted, the call rests on the fitted dose curve; in most records, active means well fitted curve in the direction sought with a large enough effect; inconclusive means small, poorly fitted or top-dose-only effect, or another doubt; inactive means no such curve, though single readings can be large; an effect the other way counts as inactive or inconclusive.
SMILES,MCF10A rerep,IL-1B inflam inh,PINK1 modulator,ATXN2 expr inh,SW480 rerep,S2 tox
COC(=O)Nc1ccc(SCC(=O)c2cccc([N+](=O)[O-])c2)cc1,23µM*,-19,5%,.,?,?
COc1cc(NC(=O)Cn2cc(C(=O)c3ccc(F)cc3)c(=O)c3ccc(C)nc32)cc(OC)c1,.,.,3%,-24%,.,?
CN1/C(=C\C(=O)CSc2nnc(NCc3ccccc3)s2)C(C)(C)c2ccccc21,18µM*,2,10%,-24%,10%,?
COc1cc(=O)n2c(c1C(=O)NCc1ccco1)CCN(Cc1cc3ccccc3[nH]1)CC2,.,.,1%,.,.,i
CC(C)c1ccc(NC(=O)C2CCCN(S(=O)(=O)c3cccc4nsnc34)C2)cc1 (configuration not stated),.,.,1%,-15%,.,i
CCOC(=O)C1=C(C)NC(C)=C(C(=O)OCC)C1C(=O)OCC(=O)NC(C)c1ccccc1 (configuration not stated),?,?,1%,-2%,7.3µM*,i
COC(=O)c1cc(-c2ccc(C)o2)nc2ccccc12,23µM*,-28,2%,3%,16µM*,i
Nc1[nH]n2c(=O)cc(-c3ccccc3)nc2c1N=Nc1ccc(S(N)(=O)=O)cc1,-7%,-7,1%,-18%[11.3 µM],1%,i
CN(CC(=O)Nc1ccc(F)cc1)C(=O)c1cn(-c2ccccc2)nc1-c1cccs1,-1%,-60*,-1%,-8%,-10%,i
COc1ccc(CNC(=O)COc2ccc(C(=O)c3ccc(F)cc3)cc2)cc1,1.2µM*,-8,0%,-27%,?,i
CC(C)CN=c1cc(-c2ccccc2)oc2ccc(Cl)cc12,?,-27,?,-35%,?,?
Cc1ccc2nsnc2c1NC(=O)CCl,13%,-24,6%,0%,?,i
COc1ccccc1NC(=O)C1=C(C)Nc2nc(SCc3ccccc3)nn2C1c1cccc(O)c1 (configuration not stated),.,.,-2%,?,.,.
NC1=NC(=O)C(c2ccccc2)(c2ccccc2)S1,0%,21,-5%,6%,-8%,i
CCOc1ccccc1CNC(=O)c1ccc2nc(N3CCC(C)CC3)sc2c1,.,.,-1%,53%,.,i
O=C(Nc1ccccc1)c1cn2ccccc2n1,5%,8,-1%,11µM*,5%,i
CCC(=O)NCc1nc(-c2cccc(NC(=O)c3ccc(C)s3)c2)oc1C,.,.,1%,.,.,i
CCCCN(CC)CCCNC(=O)c1cc2cc3ccc(OC)cc3nc2o1,-3%,-50*,1%,-20%,7%,i
CC(C)(C)NC(=O)CSc1nnc(-c2ccccc2)c(-c2ccccc2)n1,-1%,-84*,1%,.,-37%,?
COc1cc(/C=C/c2cc(C(F)(F)F)[nH]c(=O)n2)cc(OC)c1OC,?,-101*,-2%,?,21µM*,?
O=S(=O)(O)c1cc(O)c2c(O)c(N=Nc3cc(Cl)ccc3O)c(S(=O)(=O)O)cc2c1,-3%,-30,0%,?,22%,8.9µM*
COC(=O)c1ccc(NC(=O)c2c(NCc3ccc(OC)c(OC)c3)sc3c2CCCC3)cc1,.,.,15%,?,.,.
CCCOc1ccc(/C=C/c2c([N+](=O)[O-])c(=O)n(C)c(=O)n2C)cc1,7%,-77*,2%,-7%,-21%,i
Cc1cc2cc(C)c3nnc(SCC(=O)N4CCN(C(=O)c5ccco5)CC4)n3c2cc1C,2%,-74*,-3%[38.3 µM],0%,1%,i
CN1CCN(c2ccc(S(=O)(=O)N3CCCCC3)cc2NC(=O)/C=C/c2ccc(OC(F)F)cc2)CC1,?,-80*,-2%,-34%,?,i
COc1ccc(CNCCC2(Cc3ccccc3)CC(C)N(C)CC2C)cc1OC (configuration not stated),?,-61*,7%,?,-9%,?

# From PubChem BioAssay
